Laboratory results published in PubChem BioAssay AID1259422 (The Scripps Research Institute Molecular Screening Center, 2018).
“And” between values parts separate entries of the source, which are not always exact repeats. Equal entries are not always repeated. Screen size: about 640,000 compounds; about 9,300 (1.5%) were called active. The sample holds actives, similar compounds and a random draw of the others, so the mix is not that of the screen. Values without a mark were called inactive. No stated cut-off is given here; in the data, active means inhibition above about 32%; inactive means the rest.

Test: TEAD-YAP interaction inhibition, primary screen, TEAD-YAP interaction inhibitor project, luminescence, HEK-TIYL cells (AID 1259422);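 further: 0% = median of test compound wells and 100% = reference inhibitor wells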
Settings: TEAD-Gal4/YAP UAS-luciferase luminescence, at 9.12 µM, active compounds read high
Work on `Cc1nc2sccn2c1C(=O)NCc1cccc(Cl)c1` yielded an inhibition of 12.9%.
With `CCN(CC)c1ccc2cc(-c3nnc(Nc4cc(Cl)ccc4OC)s3)c(=O)oc2c1` the inhibition was 5.73%.
Compound `CN1C(N)=NC(=O)/C1=C\c1ccc2c(c1)OCO2` has an inhibition of -15%.
For `c1ccc(Nc2nc(N3CCOCC3)c3ccccc3n2)cc1`, the inhibition was 33.6% (active).
In the case of `Cc1cc(C)nc(/N=C(\N)Nc2ccc(Br)cc2)n1`, the inhibition is reported as 1.37% and -0.43%.
With `COc1cc(/C=N/N=C2/NC(=O)CS2)ccc1OC(=O)c1ccccc1C` the inhibition was 3.4%.
For `CC(C)OCCCNc1c(-c2ccc(C(C)C)cc2)c(=O)c1=O`, the inhibition was 42.2% (active).
With `COc1c(C(=O)Nc2ccc(NC(C)=O)cc2)ccc2ccccc12` the inhibition was -28.1%.
Work on `Cc1ccc(S(=O)(=O)N(CC(=O)N2CCCC2)c2ccc(Cl)cc2C)cc1` yielded an inhibition of 2.4%.
With `CCOc1ccc(Cl)cc1S(N)(=O)=O` the inhibition was -4.54%.
For `COCCCNC(=O)/C(C#N)=C/c1cc(C)n(-c2cccc3ccccc23)c1C`, the inhibition was 47.1% (active).
With `CC1=C(C(=O)OC(C)C)C(c2cccs2)C2=C(CC(c3ccco3)CC2=O)N1` (stereo not drawn) the inhibition was 60.2% (active).
For `CCOc1ccc(/C=N/NC(=O)c2cc(C(C)(C)C)[nH]n2)c(O)c1`, the inhibition was 59.8% (active).
`COCCNC(=O)c1sc2nc(C)nc(N3CCCCC3)c2c1C` gave an inhibition of 8.3%.
Compound `COC(=O)C1=C(C)OC(N)=C(C#N)C1c1ccc(OCc2ccccc2)cc1` (stereo not drawn) has an inhibition of -17.6%.
For `COc1cc(OC)c(OC)cc1/C=N/NC(=O)c1ccccn1`, the inhibition was -43.7%.
`Cc1cccc(N(CC(=O)Nc2ccc(-c3nc4ccc(C)cc4s3)cc2)S(C)(=O)=O)c1` showed an inhibition of 8.01%.
Compound `O=C1CS(=O)(=O)C(c2ccccc2[N+](=O)[O-])N1c1ccc(Oc2ccc(Cl)cc2)cc1` (stereo not drawn) has an inhibition of 11.6%.
Compound `O=C1C(=O)N(Cc2cccnc2)C(c2cccc(Br)c2)/C1=C(/O)c1ccccc1` (stereo not drawn) has an inhibition of -12.1%.
Compound `CC1Nc2c(c(=O)oc3ccccc23)NC1=O` (stereo not drawn) has an inhibition of -13.4%.
Work on `Cc1ccc(CC(=O)O/N=C(\N)c2ccc(Br)cc2)cc1` yielded an inhibition of -13%.
`Cc1ccc(Nc2c(Cc3ccccc3)c(C)c(C#N)c3nc4ccccc4n23)cc1` gave an inhibition of -19.3%.
For `O=S(=O)(c1ccc2c(c1)OCCCO2)N1CCCc2ccccc21`, the inhibition was 63.8% (active).
Compound `Cc1ccc(NC(=O)C(=O)NCCC2CCCCN2S(=O)(=O)c2ccc(C)cc2)cc1` (stereo not drawn) has an inhibition of 17.1%.
For `COc1ccc2nc(N3CCC(NCc4cccc(F)c4F)CC3)nc(C)c2c1`, the inhibition was 5.35%.
Compound `Cc1cc(/C=C2/NC(=O)NC2=O)c(C)n1-c1ccc2ccccc2c1` has an inhibition of 7.98%.
In the case of `O=C1CCCC2=C1C(c1ccc(Cl)cc1)Nc1ccc(C(=O)c3ccccc3)cc1N2` (stereo not drawn), the inhibition is reported as 13.4%.
For `CN1N=C(C(F)(F)F)/C(=N/OC(=O)c2ccc(Cl)cc2Cl)C1=O`, the inhibition was 6.23%.
Compound `N#Cc1cccc(-c2ccnc(Nc3ccc(N4CCOCC4)cc3)n2)c1` has an inhibition of -9.11%.
Compound `Cc1ccc(Nc2nnc(-c3cc4ccc(O)cc4oc3=O)s2)cc1` has an inhibition of 8.37%.
`CCCCNC(=O)C(=O)NCC1COc2ccccc2O1` (stereo not drawn) gave an inhibition of -0.58%.
`COc1ccc(N2CC(O)=C(c3nc4ccccc4c(=O)[nH]3)C2=N)cc1` showed an inhibition of 0.42%.
For `CCCCOc1ccccc1C1C(C(=O)OCCOCC)=C(C)NC2=C1C(=O)CC(C)(C)C2` (stereo not drawn), the inhibition was -1.41%.
`O=C1CC(=O)Nc2cc(S(=O)(=O)N3CCCc4ccccc43)ccc2N1` gave an inhibition of 5.24%.
With `CCn1cc(C(=O)OCc2c(F)cccc2Cl)c(=O)c2ccc(C)nc21` the inhibition was -3.49%.
For `CCOc1ccc(-n2c(SCc3cc(C(C)=O)ccc3OC)nc3c(sc(=S)n3-c3ccccc3)c2=O)cc1`, the inhibition was -3.25%.
`COc1ccc(OC)c(C(=O)c2coc3ccc(OC)cc23)c1` gave an inhibition of 1.14%.
In the case of `CC1=C(C(=O)Nc2cc(Cl)ccc2C(=O)O)SCCO1`, the inhibition is reported as 5.44%.
With `CCCCC(=O)NC(c1ccc(OC)c(OC)c1)c1ccc2cccnc2c1O` (stereo not drawn) the inhibition was 89.2% (active).
Work on `Cc1cccc2c1CC(=O)NC21CCN(Cc2ccc3ccccc3c2)CC1` yielded an inhibition of 7.07%.
`OC1CCN(c2ccc(Nc3nccc(-c4cc(N5CCOCC5)cc(C(F)(F)F)c4)n3)cc2)CC1` gave an inhibition of 31.8%.
For `COc1ccc2c(c1OC)C(=O)N(c1ccc(O)cc1)C2`, the inhibition was 67.1% (active).
For `NC(=O)c1c(NC(=O)c2cc(=O)c3ccccc3o2)sc2c1CCCCC2`, the inhibition was 32.9% (active).
In the case of `Nc1ccc2c(c1)C(=O)C(=O)c1cc(N)ccc1-2`, the inhibition is reported as 99% (active).
`CCOC(=O)c1ccc(NC(=O)COc2c(Br)cc(C=O)cc2OC)cc1` showed an inhibition of -2.35%.
`CCOc1ccccc1Nc1nnc(Cc2ccc(OC)cc2)c(=O)[nH]1` gave an inhibition of 3.03%.
For `CCOC(=O)C(CC)Sc1nnc2c(n1)[nH]c1ccc(F)cc12` (stereo not drawn), the inhibition was -2.45%.
With `Cc1nccn1CC(O)COc1ccc(Br)cc1` (stereo not drawn) the inhibition was 5.95%.
With `COc1ccccc1-c1cc2nc(C)c(CCC(=O)O)c(C)n2n1` the inhibition was 48.5% (active).
With `CCC/C=N/NC(=O)c1cc(OC)c(OC)c(OC)c1` the inhibition was 59.2% (active).
In the case of `O=C(CSc1cccc2cccnc12)N/N=C/c1cccnc1`, the inhibition is reported as 46.5% (active).
Work on `CCOC(=O)N1CCC(N2C(=O)c3ccc(C(=O)NCC(OC)OC)cc3C2=O)CC1` yielded an inhibition of 10.6%.
`COc1ccc(NC(=S)Nc2ccc(OC)cc2)cc1` gave an inhibition of -17.9%.
Compound `Cc1ccc(NC(=O)CSc2nc3cc4c(cc3cc2C#N)OCCO4)cc1` has an inhibition of 20.6%.
`CCCCOC(=O)c1cccc(NC(=O)COc2ccc(C)c(C)c2)c1` showed an inhibition of -33.7%.
For `FC(F)(F)c1cccc(N2N=C(/C=C/c3ccccc3)CC2c2ccccc2)c1` (stereo not drawn), the inhibition was -3.08%.
In the case of `CCN(CC)C(=O)c1cc2cc3ccc(OC)cc3nc2o1`, the inhibition is reported as 58% (active).
For `CC(C)(C)c1ccc(C(=O)NNC(=O)c2ccccn2)cc1`, the inhibition was 41.6% (active).
Compound `COCCSc1nc2c(c(=O)[nH]c(=O)n2C)n1Cc1ccccc1Cl` has an inhibition of 2.74%.
In the case of `COc1cccc(-c2nc3ccccc3c(=O)n2NC(=O)c2ccccc2C)c1`, the inhibition is reported as 2.18%.
Work on `CC1=NN(c2ccccc2)C(=O)C1/C=C1\SC(=O)NC1=O` (stereo not drawn) yielded an inhibition of 13.7%.
In the case of `Cc1cccc(N2C(N)=C(C#N)C(c3ccc(F)cc3)C3=C2CC(C)(C)CC3=O)c1` (stereo not drawn), the inhibition is reported as -0.79%.
`Cc1cccc(Nc2nc(-c3ccc(I)cc3)cs2)c1` showed an inhibition of -33.1%.
`Cc1ccnc(NC(=O)Cc2ccc(Cl)cc2)n1` showed an inhibition of 0.25%.
For `Cn1c(SCC(=O)N2CCCCCC2)nnc1-c1ccncc1`, the inhibition was 5.85%.
In the case of `COc1cc(Nc2cc(C(=O)NCc3nc4ccccc4[nH]3)ccn2)cc(OC)c1OC`, the inhibition is reported as 2.93%.
In the case of `Cc1ccc(C2=Nc3ccccc3N=C(c3ccc(C(C)(C)C)cc3)C2)c(O)c1`, the inhibition is reported as 38.6% (active).
`O=C(Nc1cccc2c1C(=O)c1ccccc1C2=O)c1ccc(F)cc1` showed an inhibition of -2.6%.
`S=c1[nH]nc(N2CCOCC2)n1Cc1ccccc1` showed an inhibition of 2.61%.
With `CC(=O)N1CCC(N(C(=O)C2CC2)c2ccc3c(c2)CCN3C(C)=O)CC1` the inhibition was 46.4% (active).
Compound `COc1ccc(CNc2nc(Nc3ccc(OC)cc3)nc3cc(OC)c(OC)cc23)cc1` has an inhibition of 1.6%.
In the case of `COc1ccc(CNS(=O)(=O)c2ccc(Oc3ccc(S(=O)(=O)NCc4ccc(OC)cc4)cc3)cc2)cc1`, the inhibition is reported as 55.4% (active).
With `NC(=O)c1ccc(C(=O)N2CCC3(CC2)NC(=O)c2ccccc2O3)c(F)c1` the inhibition was 9.77%.
In the case of `CC(=O)Oc1ccc(N(C(C)=O)S(=O)(=O)c2c(C)cc(C)cc2C)cc1`, the inhibition is reported as -4.17%.
In the case of `COc1ccc(-c2nc(NCCO)c3ncn(-c4ccsc4)c3n2)cn1`, the inhibition is reported as 41.7% (active).
`O=C1C(=O)N(CCCn2ccnc2)C(c2ccc(Cl)cc2)/C1=C(/O)c1ccccc1` (stereo not drawn) showed an inhibition of 7.39%.
In the case of `CCOc1ccc(C(C)NC(=O)Cc2ccccc2)cc1` (stereo not drawn), the inhibition is reported as 13.1%.
Compound `Clc1ccc(CN2CCC[C@H]2c2nc3ccc(-c4ccncc4)cc3[nH]2)cc1` has an inhibition of -0.35%.
With `CC[N+]1=C(C)C(C)(C)c2cc(-c3ccccc3)ccc21` the inhibition was 25.8%.
`COc1ccc2c(c1OC)C(=O)N(c1ncn[nH]1)C2` gave an inhibition of 3.4%.
In the case of `CCOC(=O)c1ccc(NC(=O)c2ccc(S(=O)(=O)N3CCN(C(=O)OCC)CC3)cc2)cc1`, the inhibition is reported as -0.65%.
In the case of `O=C(Cc1cccc2ccccc12)N/N=C/c1cccnc1`, the inhibition is reported as 3.15%.
Work on `Cc1ccc(Nc2nnc(-c3ccc(C(=O)N(C)C)cc3)c3ccccc23)cc1` yielded an inhibition of -11.2%.
In the case of `COc1cc(C(=O)N/N=C/c2cccs2)cc(OC)c1OC`, the inhibition is reported as 61.3% (active).
For `O=c1onc(-c2cccs2)n1Cc1ccccc1`, the inhibition was 4.82%.
`COc1ccc(C(=O)Nc2ccc3nc(N4CCCCC4)cc(C)c3c2)cc1OC` showed an inhibition of -0.5%.
`Cc1ccc2nc3c(cc(C#N)c(=O)n3-c3cccc(Cl)c3)c(=O)n2c1` showed an inhibition of -0.14%.
Compound `CCOC(=O)c1c(NC(=O)CSc2nnc(CNC(=O)c3cc(OC)cc(OC)c3)n2-c2cccc(C)c2)sc2c1CCCC2` has an inhibition of 3.65%.
`O=C(NC1CCN(Cc2ccccc2)CC1)c1ccc(-c2ccccc2)s1` showed an inhibition of -22.3%.
With `Cc1nc(NC(=O)/C=C/c2cccc([N+](=O)[O-])c2)sc1C(=O)N(C)C` the inhibition was -12.3%.
`CC(=O)N1CCc2c(sc(NC(=O)CCS(=O)(=O)c3ccccc3)c2C#N)C1` gave an inhibition of 3.65%.
In the case of `Cc1ccc2[nH]c3c(c2c1)CCCC3NCc1ccccc1` (stereo not drawn), the inhibition is reported as 53.6% (active).
Compound `C=CCN(CC=C)C(=O)CSc1nnc2c3ccccc3n(C)c2n1` has an inhibition of -18.1%.
